Test results from PubChem BioAssay AID504832 (National Center for Advancing Translational Sciences (NCATS), 2011).
Screen size: about 310,000 compounds; about 18,000 (5.8%) were called active. Inconclusive results (about 22%) are left out. What follows is part of a selection rich in actives, with near analogues and random picks from the rest. Unmarked numbers belong to inactive results. Calls follow the shape of the dose curve; as a rule, active = well fitted inhibition curve with a large enough effect; inconclusive = small, poorly fitted or top-dose-only effect, or another doubt; inactive = no such curve, though single readings can be large or run the other way.

Experiment: Primary qHTS for delayed death inhibitors of the malarial parasite plastid, 48 hour incubation
Conditions: P. falciparum luciferase growth in erythrocytes; series mostly up to 28.7 µM; activity change, negative = inhibition: at the top concentration
Text: The goal of this screen is to discover new antimalarial compounds that act by inhibiting the development of the apicoplast in the malarial parasite Plasmodium falciparum. The biochemical processes that make this organelle essential for erythrocytic stage parasites are not well understood. However, antibiotics such as azithromycin and tetracycline, which target the apicoplast translational machinery, have a potent antimalarial effect.
We have developed a cell-based assay that measures parasite growth based on the expression of an integrated copy of a firefly luciferase reporter. To detect small molecules that cause this "delayed death" phenotype, erythrocytes infected with the luciferase-expressing parasites were incubated with compounds for either one or two generations, corresponding to 48 and 96 hours, respectively. Compounds that inhibit parasite growth in the second generation, but not the first, should be enriched in antimalarials that target the apicoplast. Growth inhibition is detected by a decrease in luciferase activity.
Assay Provider: David Fidock and Eric Ekland, Columbia University
Keywords: NIH Roadmap, MLPCN, MLI, MLSMR, qHTS, NCGC, qHTS, malaria, luciferase, viability
Four microliters of culture medium (RPMI 1640 with 0.5% w/v Albumax (GIBCO), 24 mM sodium bicarbonate and 10 ug/mL gentamycin) were dispensed by a Multi-drop Combi into white solid 1536-well plates (Grenier) and 23 nL compound was added by a pin tool. Four microliters of infected erythrocytes (2% hematocrit, 0.1% parasitemia final concentration) in culture medium were dispensed and the plates incubated for 48 hours at 37 C in 5% CO2. Two microliters of luciferase detection reagent was added and luminescence was detected by a ViewLux (PerkinElmer) reader.
% is scaled to controls: 0 for no effect and ±100 for the full control effect; potency is read from the fitted curve at half-maximal effect.

SMILES	activity change, negative = inhibition [%]	Potency
Oc1ccc(/C=N/Nc2ccc(C(F)(F)F)cn2)cc1O	25.2	
Cc1ccc(Cn2c(C)c3cnn(CC(=O)NCc4ccccn4)c(=O)c3c2C)cc1	17.8	
O=c1[nH]c(CSc2ccccc2)nc2c1oc1ccccc12		10.4 µM (active)
CCCNC(=O)c1onc(CSc2ccc(F)cc2)c1C(=O)NC(C)C		9.28 µM (active)
CC(C)CN(CC(C)C)C(=O)CN1c2cccc3cccc(c23)S1(=O)=O	9.64	
Cc1ccc(NC(=O)[C@H](Cc2ccccc2)NC(=O)C2CCNCC2)cc1	17.4	
Cc1ccc(C(=O)NC23CC4CC(CC(C4)C2)C3)c(Cl)c1	2.76	
Cn1c(Cc2cccs2)nnc1SCC(=O)Nc1ccccc1	62	
Cc1csc(NC(=O)CSc2nc(=O)cc(N)n2-c2ccc(F)cc2)n1	-0.578	
CN1CCc2nc(SC(C(=O)O)c3ccccc3)c(C#N)c(-c3cccs3)c2C1 (stereo not given)	-13.9	
COc1ccccc1C(=O)Nc1ccc(OCC(=O)N2CCCCC2)cc1	33.9	
COc1ccc2nc(N3CCN(C(=O)c4ccc([N+](=O)[O-])o4)CC3)sc2c1		1.31 µM (active)
COc1cc(CC(=O)Nc2nc(-c3ccc(F)c(F)c3)cs2)cc(OC)c1OC	-25.2	
CCc1cccc(NC(=O)COC(=O)C2CCN(c3ccc(C(F)(F)F)cn3)CC2)c1	52.4	
Cc1csc(SCC(=O)N(c2ccccc2)C(C)C)n1		10.4 µM (active)
CCOC(=O)N1CCN(CC(=O)c2c(C)[nH]c3ccccc23)CC1	-7.87	
CCCC[C@@H]1CN=C(N)N1CCc1cc(C(F)(F)F)cc(C(F)(F)F)c1		5.22 µM (active)
CCOc1ccc(NC(=S)N2CCC(NC(=O)c3ccccc3)CC2)cc1	25.8	
CCCCC1(C(=O)OCC)NC(c2ccc(O)cc2)C2C(=O)N(c3ccccc3)C(=O)C21 (stereo not given)	2.39	
COc1ccc(C(=O)Nc2ccc(C(=O)NCC3CCCO3)cc2)c(OC)c1OC (stereo not given)	-27.4	
Cc1cc(NC(=O)c2cnn3cccnc23)n(-c2ccccc2)n1	-9.66	
CCCCN(C(=O)C1CCC1)c1c(N)n(Cc2ccccc2)c(=O)[nH]c1=O	-25.9	
COC(=O)c1c(NC(=O)c2ccccc2F)sc2c1C(C(=O)OC)CC2 (stereo not given)	12.9	
COc1cc(-c2cc(C(=O)OCC(=O)Nc3ccc4c(c3)OCO4)c3ccccc3n2)cc(OC)c1OC	0.182	
CC(C)c1ccc(NC(=O)[C@@H](NC(=O)N2CC(=O)Nc3ccccc32)C(C)C)cc1	-25.1	

SMILES	activity change, negative = inhibition [%]	Potency
Cc1nn(C)cc1S(=O)(=O)N1CCN(c2ccc(F)cc2)CC1	22.3	
O=C(COC(=O)c1cccs1)Nc1ccccc1Cl	4.31	
O=C(CSc1nnc(-c2ccco2)n1Cc1ccccc1)NC(=O)NCc1ccco1		10.4 µM (active)
COc1cccc(N2C(=O)CC(N3CCc4ccccc4C3)C2=O)c1 (stereo not given)	2.48	
c1ccc2sc(SNC3CCCCC3)nc2c1	0.0777	
Cc1ccccc1OCCC(=O)OCC(=O)NCCc1ccc(S(N)(=O)=O)cc1	0	
Cc1cnc(C(=O)Oc2cccc(Cl)c2Cl)cn1	59.4	
CC(C)c1ccc(N2CCN(C(=O)c3ccccc3NC(=O)/C=C(\C(=O)O)c3ccccc3)CC2)cc1		13.1 µM (active)
CCOc1ccc(-c2nnc3ccc(SC)nn23)cc1	19.5	
CC(OC(=O)CCCc1c[nH]c2ccccc12)C(=O)Nc1ccc(S(N)(=O)=O)cc1 (stereo not given)	19	
COc1cc(C(=S)NC2CCCCC2)ccc1O		10.4 µM (active)
CSCCC(NC(=O)c1ccccc1)C(=O)N1CCCCCCC1 (stereo not given)	-5.02	
Brc1ccc(Nc2c3c(nc4ncnn24)CCC3)cc1		0.586 µM (active)
COc1ccccc1Nc1nnc(SC(C)C(=O)NC2CC2)s1 (stereo not given)		10.4 µM (active)
COc1ccc(NC(=O)Cn2nnc(C(=O)NCCc3ccc(OC)c(OC)c3)c2N)cc1	-10.4	
COc1ccc(C(=O)C2CCCN(C(=O)c3cc(C)on3)C2)cc1F (stereo not given)	42.1	
CS(=O)(=O)c1sc(C(=O)NC(=S)Nc2ccc(OC(F)(F)F)cc2)c2c1C=CCC2		2.62 µM (active)
CCOC(=O)N1CCN(C(=O)C(C)NC(=O)c2ccco2)CC1 (stereo not given)	0.0593	
COc1ccc(C(=O)NC2CC2)cc1OC1CCN(C/C=C/c2ccccc2)CC1	-28.2	
Cc1ccc(C)c(NC(=O)CN(C)C(=O)c2ccc3ncsc3c2)c1	-3.05	
CCN1CCN(C(=O)C2CCN(S(=O)(=O)c3cc(Cl)ccc3Cl)CC2)CC1	10.5	
Cc1cccc2c1N(CC(=O)OC(C)C)C(=O)C2=O	13.8	
COc1ccc(S(=O)(=O)n2nc(C)c(S(=O)(=O)N3CCOCC3)c2C)cc1	10.2	
CC1CCN(S(=O)(=O)c2ccc3c(ccn3CC(=O)O)c2)CC1	24.8	
CC(C)c1ccc(S(=O)(=O)N2CCC3(CC2)OCCO3)cc1	-3.34	
